Experiment in all cases: DAPPL (digital affinity profiling via proximity ligation, sequencing); 10 mM Tris-HCl pH 7.5, 50 mM NaCl, 1 mM DTT, 4% glycerol, room temperature, 30 min; GST-TFs on glutathione beads, 16-mer random dsDNA library, 0.1% formaldehyde crosslink after washing; high values mean tight binding
What all share (settings): protein: recombinant; tags: N-terminal GST; dsDNA, one strand shown

One test addresses T1, FLI1 (Homo sapiens, UniProt Q01543 1-452).
T1 sequence: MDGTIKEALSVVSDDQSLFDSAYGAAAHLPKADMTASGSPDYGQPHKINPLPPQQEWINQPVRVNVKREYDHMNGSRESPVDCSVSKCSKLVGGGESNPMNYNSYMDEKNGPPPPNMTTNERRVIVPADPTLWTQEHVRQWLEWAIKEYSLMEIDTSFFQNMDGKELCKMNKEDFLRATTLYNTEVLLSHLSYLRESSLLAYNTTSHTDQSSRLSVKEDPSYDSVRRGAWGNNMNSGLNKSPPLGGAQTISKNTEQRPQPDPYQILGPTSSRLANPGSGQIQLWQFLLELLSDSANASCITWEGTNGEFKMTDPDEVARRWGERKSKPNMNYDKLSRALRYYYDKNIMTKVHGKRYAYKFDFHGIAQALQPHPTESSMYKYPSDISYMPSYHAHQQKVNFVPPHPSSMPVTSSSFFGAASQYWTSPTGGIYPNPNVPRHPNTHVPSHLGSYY
A digest of the protocol: (§1)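 Binding signal is given per hexamer as its read frequency for a factor divided by its frequency in the tag-only sample. GST-fused human transcription factors were expressed in yeast, captured on glutathione beads, barcoded with DNA and pooled with that sample, then incubated with 200 nmole of a 16-mer random double-stranded DNA library in Tris/NaCl/DTT/glycerol buffer for 30 min at room temperature. The pools were then washed, crosslinked, proximity-ligated, amplified by PCR and sequenced on an Illumina NextSeq500.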

Another test concerns the target T2, ELK1 (Homo sapiens, UniProt P19419 1-428).
T2 sequence: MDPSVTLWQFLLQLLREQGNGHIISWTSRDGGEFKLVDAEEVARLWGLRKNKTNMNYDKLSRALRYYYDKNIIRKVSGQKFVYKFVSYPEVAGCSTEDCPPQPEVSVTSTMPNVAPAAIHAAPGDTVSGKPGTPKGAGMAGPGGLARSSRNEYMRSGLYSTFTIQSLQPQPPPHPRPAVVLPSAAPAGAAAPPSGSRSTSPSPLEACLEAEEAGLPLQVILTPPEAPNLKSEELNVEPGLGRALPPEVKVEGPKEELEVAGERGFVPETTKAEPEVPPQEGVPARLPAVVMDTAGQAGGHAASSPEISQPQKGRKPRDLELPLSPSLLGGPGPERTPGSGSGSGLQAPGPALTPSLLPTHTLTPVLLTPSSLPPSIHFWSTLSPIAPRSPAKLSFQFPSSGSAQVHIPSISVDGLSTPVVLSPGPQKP
A digest of the protocol: as §1

The next test addresses T3, GABPA (Homo sapiens, UniProt Q06546 1-454).
T3 sequence: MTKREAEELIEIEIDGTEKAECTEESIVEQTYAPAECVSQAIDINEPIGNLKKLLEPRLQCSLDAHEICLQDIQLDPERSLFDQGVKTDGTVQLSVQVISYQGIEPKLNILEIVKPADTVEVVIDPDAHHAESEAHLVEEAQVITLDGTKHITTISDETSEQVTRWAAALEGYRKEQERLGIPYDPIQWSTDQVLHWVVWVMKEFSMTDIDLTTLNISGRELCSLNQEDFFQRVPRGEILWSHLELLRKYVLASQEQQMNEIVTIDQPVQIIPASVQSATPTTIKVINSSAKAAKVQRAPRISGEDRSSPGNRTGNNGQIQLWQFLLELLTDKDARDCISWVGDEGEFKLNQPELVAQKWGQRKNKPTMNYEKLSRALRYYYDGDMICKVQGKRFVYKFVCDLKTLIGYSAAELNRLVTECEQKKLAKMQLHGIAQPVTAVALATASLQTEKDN
A digest of the protocol:
as §1

The target of another test is T4, ERG (Homo sapiens, UniProt P11308 1-479).
T4 sequence: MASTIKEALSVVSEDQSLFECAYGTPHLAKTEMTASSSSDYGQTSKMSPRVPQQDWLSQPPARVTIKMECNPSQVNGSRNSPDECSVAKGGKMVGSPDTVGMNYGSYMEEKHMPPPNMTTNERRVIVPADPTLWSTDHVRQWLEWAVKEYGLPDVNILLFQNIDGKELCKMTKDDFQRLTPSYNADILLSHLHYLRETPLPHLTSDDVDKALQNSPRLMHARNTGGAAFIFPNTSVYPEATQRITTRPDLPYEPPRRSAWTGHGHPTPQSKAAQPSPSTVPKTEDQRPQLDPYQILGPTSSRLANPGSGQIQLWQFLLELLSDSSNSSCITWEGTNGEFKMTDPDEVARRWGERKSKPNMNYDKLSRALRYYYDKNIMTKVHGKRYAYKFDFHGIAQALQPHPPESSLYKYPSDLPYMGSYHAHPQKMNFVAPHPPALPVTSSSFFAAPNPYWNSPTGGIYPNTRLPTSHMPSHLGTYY
A digest of the protocol: as §1

The target of another test is ELF1 (Homo sapiens, UniProt P32519 1-619). A digest of the protocol:
as §1

The next test has as its target T5, EHF (Homo sapiens, UniProt Q9NZC4 1-300).
T5 sequence: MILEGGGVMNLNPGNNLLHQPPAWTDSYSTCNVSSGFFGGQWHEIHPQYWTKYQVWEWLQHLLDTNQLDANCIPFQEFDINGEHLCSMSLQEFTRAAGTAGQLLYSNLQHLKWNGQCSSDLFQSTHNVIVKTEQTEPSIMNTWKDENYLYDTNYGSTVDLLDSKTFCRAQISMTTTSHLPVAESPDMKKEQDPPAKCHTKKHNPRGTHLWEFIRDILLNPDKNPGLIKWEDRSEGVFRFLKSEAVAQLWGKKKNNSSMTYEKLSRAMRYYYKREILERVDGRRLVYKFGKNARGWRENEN
The procedure, abridged:
as §1

A further test concerns the target SPI1 (Homo sapiens, UniProt P17947 1-270). A digest of the protocol: as §1
Another test concerns the target SPIB (Homo sapiens, UniProt Q01892 1-262). The procedure, abridged: as §1
The target in the next test is T6, ELK3 (Homo sapiens, UniProt P41970 1-407).
T6 sequence: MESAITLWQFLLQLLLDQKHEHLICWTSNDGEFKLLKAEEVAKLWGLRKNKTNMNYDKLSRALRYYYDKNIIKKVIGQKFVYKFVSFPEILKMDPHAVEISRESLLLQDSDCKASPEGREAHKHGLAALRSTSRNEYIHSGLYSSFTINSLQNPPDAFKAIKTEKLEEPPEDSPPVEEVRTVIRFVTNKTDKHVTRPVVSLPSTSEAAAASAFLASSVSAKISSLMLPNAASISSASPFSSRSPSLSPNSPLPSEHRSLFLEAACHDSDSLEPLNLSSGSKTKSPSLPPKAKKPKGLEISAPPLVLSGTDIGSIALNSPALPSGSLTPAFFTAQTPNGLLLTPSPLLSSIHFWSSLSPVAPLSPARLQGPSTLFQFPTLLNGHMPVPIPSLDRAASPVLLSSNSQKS
A digest of the protocol:
as §1

Chain of ELF1 (P32519 whole entry): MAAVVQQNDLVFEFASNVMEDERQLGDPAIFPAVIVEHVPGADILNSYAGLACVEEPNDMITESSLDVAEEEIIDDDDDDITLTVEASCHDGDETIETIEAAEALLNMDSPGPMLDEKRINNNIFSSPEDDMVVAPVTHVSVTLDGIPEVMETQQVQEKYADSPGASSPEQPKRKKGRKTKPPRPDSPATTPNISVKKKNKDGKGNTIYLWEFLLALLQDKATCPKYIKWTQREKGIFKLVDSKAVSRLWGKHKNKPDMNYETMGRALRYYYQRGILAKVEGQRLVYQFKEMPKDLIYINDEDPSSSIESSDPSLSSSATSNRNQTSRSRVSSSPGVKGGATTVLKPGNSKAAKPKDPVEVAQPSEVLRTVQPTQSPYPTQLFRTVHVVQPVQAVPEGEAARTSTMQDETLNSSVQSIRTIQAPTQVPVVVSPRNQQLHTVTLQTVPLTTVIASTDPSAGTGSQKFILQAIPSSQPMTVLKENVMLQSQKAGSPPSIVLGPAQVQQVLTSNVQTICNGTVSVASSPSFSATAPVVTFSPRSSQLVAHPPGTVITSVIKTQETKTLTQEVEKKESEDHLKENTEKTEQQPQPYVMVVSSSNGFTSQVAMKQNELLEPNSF
Chain of SPIB (Q01892 whole entry): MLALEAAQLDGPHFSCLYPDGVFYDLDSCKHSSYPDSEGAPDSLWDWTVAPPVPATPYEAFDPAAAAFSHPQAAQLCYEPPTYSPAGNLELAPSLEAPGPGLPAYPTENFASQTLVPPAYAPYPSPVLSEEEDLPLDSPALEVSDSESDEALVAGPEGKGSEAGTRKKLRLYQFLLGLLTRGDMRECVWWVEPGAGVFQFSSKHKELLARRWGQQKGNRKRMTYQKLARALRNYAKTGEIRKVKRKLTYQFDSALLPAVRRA

ATACGA: the binding signal in the test with FLI1 was 1.09 fold enrichment (6-mer frequency, TF over GST control); with ELK1, 1.12 fold enrichment (6-mer frequency, TF over GST control); in the test with GABPA, 1.1 fold enrichment (6-mer frequency, TF over GST control); with ERG it was 1.14 fold enrichment (6-mer frequency, TF over GST control); in the test with ELF1 it was 1.14 fold enrichment (6-mer frequency, TF over GST control); in the test with EHF, 1.12 fold enrichment (6-mer frequency, TF over GST control). In addition, the binding signal was 1.08 fold enrichment (6-mer frequency, TF over GST control) in the test with SPI1; 1.09 fold enrichment (6-mer frequency, TF over GST control) with SPIB; 1.23 fold enrichment (6-mer frequency, TF over GST control) with ELK3.

With TGATGG, the binding signal with FLI1 is 1.24 fold enrichment (6-mer frequency, TF over GST control); with ELK1 it was 1.27 fold enrichment (6-mer frequency, TF over GST control); in the test with GABPA it was 1.29 fold enrichment (6-mer frequency, TF over GST control); with ERG, 1.24 fold enrichment (6-mer frequency, TF over GST control); in the test with ELF1, 1.24 fold enrichment (6-mer frequency, TF over GST control); with EHF, 1.31 fold enrichment (6-mer frequency, TF over GST control). Further, the binding signal with SPI1 is 1.28 fold enrichment (6-mer frequency, TF over GST control); with SPIB it was 1.39 fold enrichment (6-mer frequency, TF over GST control); with ELK3 it was 1.16 fold enrichment (6-mer frequency, TF over GST control).

CCGCTT: the binding signal with FLI1 was 1.89 fold enrichment (6-mer frequency, TF over GST control); with ELK1, 1.89 fold enrichment (6-mer frequency, TF over GST control); in the test with GABPA, 1.84 fold enrichment (6-mer frequency, TF over GST control); with ERG, 1.85 fold enrichment (6-mer frequency, TF over GST control); in the test with ELF1, 1.92 fold enrichment (6-mer frequency, TF over GST control); with EHF, 1.93 fold enrichment (6-mer frequency, TF over GST control). The binding signal was 2.69 fold enrichment (6-mer frequency, TF over GST control) in the test with SPI1; 1.93 fold enrichment (6-mer frequency, TF over GST control) in the test with SPIB; 2.06 fold enrichment (6-mer frequency, TF over GST control) with ELK3.

TTTGAT: the binding signal with FLI1 was 1.37 fold enrichment (6-mer frequency, TF over GST control); with ELK1, 1.36 fold enrichment (6-mer frequency, TF over GST control); in the test with GABPA it was 1.26 fold enrichment (6-mer frequency, TF over GST control); with ERG, 1.3 fold enrichment (6-mer frequency, TF over GST control); with ELF1, 1.23 fold enrichment (6-mer frequency, TF over GST control); in the test with EHF, 1.25 fold enrichment (6-mer frequency, TF over GST control). In addition, the binding signal with SPI1 was 1.22 fold enrichment (6-mer frequency, TF over GST control); with SPIB it was 1.31 fold enrichment (6-mer frequency, TF over GST control); in the test with ELK3 it was 1.12 fold enrichment (6-mer frequency, TF over GST control).

AGATTT: the binding signal was 1.12 fold enrichment (6-mer frequency, TF over GST control) with FLI1; 1.14 fold enrichment (6-mer frequency, TF over GST control) in the test with ELK1; 1.08 fold enrichment (6-mer frequency, TF over GST control) with GABPA; 1.21 fold enrichment (6-mer frequency, TF over GST control) with ERG; 1.11 fold enrichment (6-mer frequency, TF over GST control) in the test with ELF1; 1.2 fold enrichment (6-mer frequency, TF over GST control) with EHF. The binding signal in the test with SPI1 was 1.13 fold enrichment (6-mer frequency, TF over GST control); with SPIB it was 1.09 fold enrichment (6-mer frequency, TF over GST control); with ELK3, 1.01 fold enrichment (6-mer frequency, TF over GST control).

In the case of AATAAG, the binding signal in the test with FLI1 was 1.22 fold enrichment (6-mer frequency, TF over GST control); with ELK1 it was 1.21 fold enrichment (6-mer frequency, TF over GST control); in the test with GABPA, 1.31 fold enrichment (6-mer frequency, TF over GST control); with ERG, 1.37 fold enrichment (6-mer frequency, TF over GST control); with ELF1 it was 1.24 fold enrichment (6-mer frequency, TF over GST control); with EHF, 1.22 fold enrichment (6-mer frequency, TF over GST control). In addition, the binding signal in the test with SPI1 was 1.27 fold enrichment (6-mer frequency, TF over GST control); with SPIB, 1.3 fold enrichment (6-mer frequency, TF over GST control); with ELK3, 1.23 fold enrichment (6-mer frequency, TF over GST control).

TCCGAT: the binding signal with FLI1 was 1.32 fold enrichment (6-mer frequency, TF over GST control); with ELK1, 1.37 fold enrichment (6-mer frequency, TF over GST control); in the test with GABPA, 1.17 fold enrichment (6-mer frequency, TF over GST control); in the test with ERG, 1.51 fold enrichment (6-mer frequency, TF over GST control); with ELF1, 1.27 fold enrichment (6-mer frequency, TF over GST control); with EHF, 1.36 fold enrichment (6-mer frequency, TF over GST control). Besides, the binding signal is 1.29 fold enrichment (6-mer frequency, TF over GST control) with SPI1; 1.24 fold enrichment (6-mer frequency, TF over GST control) in the test with SPIB; 1.27 fold enrichment (6-mer frequency, TF over GST control) with ELK3.

Source of the values: paper PMC7862700, “An all-to-all approach to the identification of sequence-specific readers for epigenetic DNA modifications on cytosine”.
